G9a block: G9a (human) methyltransferase inhibition; G9a H3K9 monomethylation, AlphaScreen, 2 h; Potency, µM (doses to about 102 µM), for inactives: at the highest dose activity, negative = inhibition, most hits filed as inhibitors; actives 8.8% (n = 350,000); note: % is set by controls: 0 for no effect and ±100 for the full control effect; nearly all actives have a fitted effect of over 75% in size
Target sequence (Q96KQ7 913-1193 limits assumed): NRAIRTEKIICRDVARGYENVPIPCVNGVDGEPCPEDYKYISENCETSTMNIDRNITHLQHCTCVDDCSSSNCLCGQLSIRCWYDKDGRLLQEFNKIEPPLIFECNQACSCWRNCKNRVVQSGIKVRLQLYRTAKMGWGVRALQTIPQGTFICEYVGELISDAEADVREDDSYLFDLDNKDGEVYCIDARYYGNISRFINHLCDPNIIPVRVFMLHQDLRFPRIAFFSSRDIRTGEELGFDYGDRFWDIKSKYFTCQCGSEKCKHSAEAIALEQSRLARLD
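G9a (20 nM) was preincubated 15 min with compound, then reacted 2 h at room temperature with 500 nM biotin-H3K9 peptide and 20 µM SAM. Monomethyl-H3K9 detected by AlphaScreen using anti-H3K9me1 antibody.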
HP1b binding inh: HP1-beta chromodomain-methylated histone interaction inhibition; Potency, µM (highest dose often 114 µM), for the others: top-dose activity change, negative = inhibition, hits mostly inhibitors; actives 0.56% (n = 390,000); P83916; AID 540317; AlphaScreen HP1-beta / biotin-H3K9me3 peptide binding; note: nearly all actives have a fitted effect of over 70% in size
Target sequence (P83916 whole entry, looked up): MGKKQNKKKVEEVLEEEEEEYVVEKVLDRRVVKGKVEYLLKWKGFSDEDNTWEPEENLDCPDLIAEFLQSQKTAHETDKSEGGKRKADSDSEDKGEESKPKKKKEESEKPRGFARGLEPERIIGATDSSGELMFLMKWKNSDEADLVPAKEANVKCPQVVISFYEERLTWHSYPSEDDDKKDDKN
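AlphaScreen: HP1-beta (50 nM) preformed 30 min with biotin-H3(1-18)K9me3 peptide (50 nM) in PBS pH 7.4, 0.01% Tween-20. Compound added for 30 min at RT, then streptavidin donor/nickel chelate acceptor beads (10 ug/mL) for 30 min.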
BAZ2B block: BAZ2B (human) inhibition. actives 4.4% (n = 360,000). AlphaScreen BAZ2B-H3K14Ac peptide displacement. Potency, µM (titrated, usually from 114 µM), inactives show at the highest dose activity change, negative = inhibition, actives largely listed as inhibitors. Q9UIF8; note: % is set by controls: 0 for no effect and ±100 for the full control effect; nearly all actives have a fitted effect of over 60% in size
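BAZ2B 50 nM plus b-H3(5-23)K14Ac 50 nM, PBS pH 7.4/0.01% Tween-20, 30 min RT; compound added (max 110 uM), 30 min RT; streptavidin donor/Ni-chelate acceptor beads 10 ug/mL final, 20 min dark; AlphaScreen read.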
JMJD2A Tudor: inhibitors of human JMJD2A Tudor domain; O75164; AlphaScreen JMJD2A-Tudor / H3K4me3 peptide binding; Potency, µM (series often up to 114 µM), without a hit: at the highest dose activity change, negative = inhibition, actives largely listed as inhibitors; actives 4.4% (n = 390,000); AID 504339; note: % is set by controls: 0 for no effect and ±100 for the full control effect; nearly all actives have a fitted effect of over 50% in size
Sfp inh: Sfp phosphopantetheinyl transferase inhibition; Q9F4F7; Biochemical Sfp PPTase activity, qHTS; Potency, µM, for inactives: largest response in the series, negative = inhibition, usual class: inhibitors; actives 3.5% (n = 310,000); AID 1490;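 note: the enzyme is Sfp with the accession as filed and its product quenches rhodamine fluorescence; 0% = enzyme reaction without inhibitor and -100% = no enzyme wells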
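Sfp 15 nM + cpd, 15 min RT; start w/ rhodamine-CoA 5 uM, BHQ-2-YbbR 12.5 uM (final); 50 mM Hepes pH 7.6, 10 mM MgCl2, 0.01% NP-40, 0.01% BSA; read 525/598 nm at 0 and 30 min.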
L3MBTL1 block: L3MBTL1 (human) inhibition. Q9Y468. AlphaScreen L3MBTL1–H3K9me1 peptide binding. Potency, µM (series often up to 57.1 µM), without a hit: at the top dose activity, negative = inhibition, hits mostly inhibitors. actives 0.66% (n = 230,000). AID 485360; note: % is set by controls: 0 for no effect and ±100 for the full control effect; nearly all actives have a fitted effect of over 60% in size
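AlphaScreen proximity signal between nickel-chelate acceptor and streptavidin donor beads (final 10 ug/mL) reports binding of 50 nM L3MBTL1 to 75 nM biotin-H3 K9me1 peptide; complex incubated with compounds 30 min at room temperature; cefsulodin titration as control.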
Starred values were filed as active, the others as inactive; [ ] = another dose, or the depositor's remark. An excerpt weighted towards active compounds, which were near 12% of everything screened. Calls come from the whole dose curve; as a rule, active = well fitted curve in the direction sought with a large enough effect; inconclusive = small, poorly fitted or top-dose-only effect, or another doubt; inactive = no such curve, though single readings can be large; an effect the other way counts as inactive or inconclusive. Potency is the fitted concentration of half-maximal effect.

`CC(=O)Oc1ccc(N(C(C)=O)S(=O)(=O)c2cccs2)cc1` gave G9a block inconclusive, HP1b binding inh 27%, BAZ2B block 33%, JMJD2A Tudor -1%, Sfp inh -7% and L3MBTL1 block 3%.
Cn1cc(Cl)c(C(=O)NNC(=S)NCc2ccco2)n1 was read as G9a block 40µM*, HP1b binding inh -5%, BAZ2B block 9%, JMJD2A Tudor -25%, Sfp inh 56µM* and L3MBTL1 block 21%.
`COC/C=C/C1=CC2=CC(=O)C(C)(OC(=O)c3cnc4ccccc4n3)C(=O)C2=CN1C1CCCCC1` (configuration not stated) gave G9a block 40µM*, BAZ2B block inconclusive, Sfp inh -15% and L3MBTL1 block -12%.
CC1=NOC(=O)/C1=C\c1ccc(-c2ccc(Cl)cc2Cl)o1 was read as G9a block 8.9µM*, HP1b binding inh -17%, BAZ2B block inconclusive, JMJD2A Tudor inconclusive, Sfp inh 45µM* and L3MBTL1 block -6%.
Screening Cc1ccccc1NC(=O)CC1SC(=O)N(c2ccccc2)C1=O (configuration not stated) returned G9a block inconclusive, HP1b binding inh -14%, BAZ2B block inconclusive, JMJD2A Tudor -15%[11.4 µM] and Sfp inh inconclusive.
For Cc1nc(N2CCOCC2)c2c(C(=O)N(C)Cc3ccccc3)c(C)oc2n1 the results were G9a block -22%[59 µM], HP1b binding inh 47%, BAZ2B block 13%[57.1 µM] and JMJD2A Tudor -10%.
`CN(C)c1ccc(C(O)c2cc3ccccc3s2)cc1` (configuration not stated) gave HP1b binding inh inconclusive and JMJD2A Tudor 32µM*.
For Cc1ccccc1-c1ccc(C(=O)Nc2cccc(F)c2)o1 the results were G9a block 10µM*, HP1b binding inh -1%, BAZ2B block inconclusive, JMJD2A Tudor -1%, Sfp inh -26% and L3MBTL1 block -9%.
COc1cc(NC(=O)C2CC2)c(C(=O)O)cc1OC was read as G9a block 50µM*, HP1b binding inh 40%, BAZ2B block 11%, JMJD2A Tudor -17%, Sfp inh -13% and L3MBTL1 block 1%.
For COc1ccc(-c2csc3ncnc(N4CCN(c5ccccc5OC)CC4)c23)cc1 the results were G9a block 45µM*, HP1b binding inh inconclusive, BAZ2B block -35%, JMJD2A Tudor inconclusive and Sfp inh -3%.
`C#CCOCCOCCOCCNc1nc(N2CCN(C(=O)[C@H](CCCCN)n3cc([C@@H](N)CC(C)C)nn3)CC2)nc(N2CCN(C(=O)[C@H](Cc3ccc(O)cc3)n3cc([C@@H](N)CC(C)C)nn3)CC2)n1` gave G9a block 4%[12.7 µM], HP1b binding inh -7%, BAZ2B block 56µM*, JMJD2A Tudor 79µM*, Sfp inh 20% and L3MBTL1 block -25%.
`CCCCCCCCCCCC(CC1OC(=O)C1CCCCCC)OC(=O)C(CC(C)C)NC=O` (configuration not stated) gave G9a block -2%[2.33 µM] and Sfp inh 18%.
Cc1ccc(N=Nc2ccc(O)cc2)c(Br)c1 was read as HP1b binding inh inconclusive, BAZ2B block 45µM*, JMJD2A Tudor 35µM*, Sfp inh -7% and L3MBTL1 block inconclusive.
Screening COc1ccc(-c2nc(SCC(=O)c3ccc(OC)c(Br)c3)n[nH]2)cc1 returned G9a block -38%[59 µM], HP1b binding inh 50%, BAZ2B block inconclusive and JMJD2A Tudor -20%.
`Cc1cc2c(s1)c1cnn(Cc3c(F)ccc(C)c3F)c(=O)c1n2C` gave JMJD2A Tudor -33%.
